# Reference: ChEMBL document CHEMBL1961873, “Compounds: GSK PKIS; Assays: Nanosyn kinase panel” (2012)
# How the values were obtained:
# [1] = target: Ribosomal protein S6 kinase alpha-3 (Homo sapiens) (UniProt P51812); details: at 0.1 µM
# [2] = target: Ribosomal protein S6 kinase alpha-3 (Homo sapiens) (UniProt P51812); details: at 1 µM
# [3] = target: Ribosomal protein S6 kinase alpha-2 (Homo sapiens) (UniProt Q15349); details: at 0.1 µM
# [4] = target: Ribosomal protein S6 kinase alpha-2 (Homo sapiens) (UniProt Q15349); details: at 1 µM
# [5] = target: Ribosomal protein S6 kinase alpha-6 (Homo sapiens) (UniProt Q9UK32); details: at 0.1 µM
# [6] = target: Ribosomal protein S6 kinase alpha-6 (Homo sapiens) (UniProt Q9UK32); details: at 1 µM
# [7] = target: Serine/threonine-protein kinase Sgk1 (Homo sapiens) (UniProt O00141); details: at 0.1 µM
# [8] = target: Serine/threonine-protein kinase Sgk1 (Homo sapiens) (UniProt O00141); details: at 1 µM
# [9] = target: Serine/threonine-protein kinase Sgk2 (Homo sapiens) (UniProt Q9HBY8); details: at 0.1 µM
# Chain of Serine/threonine-protein kinase Sgk2 (Homo sapiens) (Q9HBY8 whole entry): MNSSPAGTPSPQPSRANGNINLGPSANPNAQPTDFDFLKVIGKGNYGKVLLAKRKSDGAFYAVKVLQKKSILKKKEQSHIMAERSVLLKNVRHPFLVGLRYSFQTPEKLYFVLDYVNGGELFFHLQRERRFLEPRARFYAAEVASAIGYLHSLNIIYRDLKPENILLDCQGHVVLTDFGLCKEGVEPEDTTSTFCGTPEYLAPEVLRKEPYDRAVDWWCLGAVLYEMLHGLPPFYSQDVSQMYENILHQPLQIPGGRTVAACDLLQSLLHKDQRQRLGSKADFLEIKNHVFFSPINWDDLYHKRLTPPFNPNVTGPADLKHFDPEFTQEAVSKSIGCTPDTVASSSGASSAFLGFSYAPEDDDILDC
# [10] = target: Serine/threonine-protein kinase Sgk2 (Homo sapiens) (UniProt Q9HBY8); details: at 1 µM
# [11] = target: Serine/threonine-protein kinase Sgk3 (Homo sapiens) (UniProt Q96BR1); details: at 0.1 µM
# [12] = target: Serine/threonine-protein kinase Sgk3 (Homo sapiens) (UniProt Q96BR1); details: at 1 µM
# [13] = target: 5'-AMP-activated protein kinase catalytic subunit alpha-1 (Homo sapiens) (UniProt Q13131); details: at 0.1 µM
# [14] = target: 5'-AMP-activated protein kinase catalytic subunit alpha-1 (Homo sapiens) (UniProt Q13131); details: at 1 µM
# [15] = target: 5'-AMP-activated protein kinase catalytic subunit alpha-2 (Homo sapiens) (UniProt P54646); details: at 0.1 µM
# Chain of 5'-AMP-activated protein kinase catalytic subunit alpha-2 (Homo sapiens) (P54646 whole entry, looked up): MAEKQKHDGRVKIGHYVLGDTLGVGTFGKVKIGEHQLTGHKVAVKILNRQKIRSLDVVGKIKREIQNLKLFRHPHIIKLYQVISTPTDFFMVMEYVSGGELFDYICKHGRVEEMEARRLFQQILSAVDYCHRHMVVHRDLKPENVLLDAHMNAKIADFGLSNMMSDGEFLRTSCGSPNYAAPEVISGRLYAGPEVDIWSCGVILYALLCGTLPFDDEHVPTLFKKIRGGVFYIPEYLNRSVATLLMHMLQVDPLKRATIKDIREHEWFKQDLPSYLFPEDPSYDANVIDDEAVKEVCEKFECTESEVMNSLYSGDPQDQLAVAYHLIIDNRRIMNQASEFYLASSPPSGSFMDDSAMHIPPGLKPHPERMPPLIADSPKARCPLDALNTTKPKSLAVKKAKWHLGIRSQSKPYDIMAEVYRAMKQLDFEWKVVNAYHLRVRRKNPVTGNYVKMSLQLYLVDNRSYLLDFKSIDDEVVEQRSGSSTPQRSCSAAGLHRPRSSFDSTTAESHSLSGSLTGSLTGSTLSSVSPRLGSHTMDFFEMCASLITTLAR
# [16] = target: 5'-AMP-activated protein kinase catalytic subunit alpha-2 (Homo sapiens) (UniProt P54646); details: at 1 µM
# [17] = target: NUAK family SNF1-like kinase 1 (Homo sapiens) (UniProt O60285); details: at 0.1 µM
# [18] = target: NUAK family SNF1-like kinase 1 (Homo sapiens) (UniProt O60285); details: at 1 µM
# [19] = target: Serine/threonine-protein kinase BRSK1 (Homo sapiens) (UniProt Q8TDC3); details: at 0.1 µM
# [20] = target: Serine/threonine-protein kinase BRSK1 (Homo sapiens) (UniProt Q8TDC3); details: at 1 µM
# [21] = target: Serine/threonine-protein kinase BRSK2 (Homo sapiens) (UniProt Q8IWQ3); details: at 0.1 µM
# [22] = target: Serine/threonine-protein kinase BRSK2 (Homo sapiens) (UniProt Q8IWQ3); details: at 1 µM
# [23] = target: Calcium/calmodulin-dependent protein kinase type 1D (Homo sapiens) (UniProt Q8IU85); details: at 0.1 µM
# [24] = target: Calcium/calmodulin-dependent protein kinase type 1D (Homo sapiens) (UniProt Q8IU85); details: at 1 µM
# [25] = target: Calcium/calmodulin-dependent protein kinase type II subunit alpha (Homo sapiens) (UniProt Q9UQM7); details: at 0.1 µM
# Chain of Calcium/calmodulin-dependent protein kinase type II subunit alpha (Homo sapiens) (Q9UQM7 whole entry): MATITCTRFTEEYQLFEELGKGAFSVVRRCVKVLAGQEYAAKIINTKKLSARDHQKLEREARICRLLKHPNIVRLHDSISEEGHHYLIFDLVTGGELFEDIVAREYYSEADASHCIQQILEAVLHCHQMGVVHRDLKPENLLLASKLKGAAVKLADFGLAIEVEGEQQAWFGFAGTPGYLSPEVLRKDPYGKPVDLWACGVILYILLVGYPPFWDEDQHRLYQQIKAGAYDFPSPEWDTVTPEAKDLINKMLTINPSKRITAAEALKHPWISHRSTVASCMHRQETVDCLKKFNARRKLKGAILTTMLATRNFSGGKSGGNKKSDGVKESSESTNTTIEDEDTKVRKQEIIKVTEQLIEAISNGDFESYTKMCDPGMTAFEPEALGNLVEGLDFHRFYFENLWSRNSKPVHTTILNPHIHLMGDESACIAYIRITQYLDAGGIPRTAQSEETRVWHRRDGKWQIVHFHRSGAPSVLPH
# [26] = target: Calcium/calmodulin-dependent protein kinase type II subunit alpha (Homo sapiens) (UniProt Q9UQM7); details: at 1 µM
# [27] = target: Calcium/calmodulin-dependent protein kinase type II subunit delta (Homo sapiens) (UniProt Q13557); details: at 0.1 µM
# [28] = target: Calcium/calmodulin-dependent protein kinase type II subunit delta (Homo sapiens) (UniProt Q13557); details: at 1 µM
# [29] = target: Calcium/calmodulin-dependent protein kinase type IV (Homo sapiens) (UniProt Q16566); details: at 0.1 µM
# [30] = target: Calcium/calmodulin-dependent protein kinase type IV (Homo sapiens) (UniProt Q16566); details: at 1 µM
# [31] = target: Serine/threonine-protein kinase Chk1 (Homo sapiens) (UniProt O14757); details: at 0.1 µM
# Chain of Serine/threonine-protein kinase Chk1 (Homo sapiens) (O14757 whole entry): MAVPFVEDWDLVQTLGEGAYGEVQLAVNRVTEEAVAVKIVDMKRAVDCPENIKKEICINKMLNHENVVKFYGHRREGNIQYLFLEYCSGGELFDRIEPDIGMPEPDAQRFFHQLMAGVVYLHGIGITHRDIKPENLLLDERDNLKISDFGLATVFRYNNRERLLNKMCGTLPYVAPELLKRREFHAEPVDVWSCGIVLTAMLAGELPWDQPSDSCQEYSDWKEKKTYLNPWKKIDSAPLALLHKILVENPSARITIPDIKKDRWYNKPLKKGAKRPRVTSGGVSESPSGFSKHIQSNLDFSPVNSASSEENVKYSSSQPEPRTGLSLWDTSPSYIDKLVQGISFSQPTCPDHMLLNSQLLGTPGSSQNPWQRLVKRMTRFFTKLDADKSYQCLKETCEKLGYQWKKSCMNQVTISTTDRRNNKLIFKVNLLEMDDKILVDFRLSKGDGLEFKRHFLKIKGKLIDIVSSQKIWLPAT
# [32] = target: Serine/threonine-protein kinase Chk1 (Homo sapiens) (UniProt O14757); details: at 1 µM
# [33] = target: Serine/threonine-protein kinase Chk2 (Homo sapiens) (UniProt O96017); details: at 0.1 µM
# [34] = target: Serine/threonine-protein kinase Chk2 (Homo sapiens) (UniProt O96017); details: at 1 µM
# [35] = target: Death-associated protein kinase 1 (Homo sapiens) (UniProt P53355); details: at 0.1 µM
# [36] = target: Death-associated protein kinase 1 (Homo sapiens) (UniProt P53355); details: at 1 µM
# [37] = target: Serine/threonine-protein kinase DCLK2 (Homo sapiens) (UniProt Q8N568); details: at 0.1 µM
# [38] = target: Serine/threonine-protein kinase DCLK2 (Homo sapiens) (UniProt Q8N568); details: at 1 µM
# [39] = target: MAP kinase-activated protein kinase 2 (Homo sapiens) (UniProt P49137); details: at 0.1 µM
# [40] = target: MAP kinase-activated protein kinase 2 (Homo sapiens) (UniProt P49137); details: at 1 µM
# [41] = target: MAP kinase-activated protein kinase 3 (Homo sapiens) (UniProt Q16644); details: at 0.1 µM
# [42] = target: MAP kinase-activated protein kinase 3 (Homo sapiens) (UniProt Q16644); details: at 1 µM
# [43] = target: Serine/threonine-protein kinase MARK1 (Homo sapiens) (UniProt Q9P0L2); details: at 0.1 µM
# Chain of Serine/threonine-protein kinase MARK1 (Homo sapiens) (Q9P0L2 whole entry, looked up): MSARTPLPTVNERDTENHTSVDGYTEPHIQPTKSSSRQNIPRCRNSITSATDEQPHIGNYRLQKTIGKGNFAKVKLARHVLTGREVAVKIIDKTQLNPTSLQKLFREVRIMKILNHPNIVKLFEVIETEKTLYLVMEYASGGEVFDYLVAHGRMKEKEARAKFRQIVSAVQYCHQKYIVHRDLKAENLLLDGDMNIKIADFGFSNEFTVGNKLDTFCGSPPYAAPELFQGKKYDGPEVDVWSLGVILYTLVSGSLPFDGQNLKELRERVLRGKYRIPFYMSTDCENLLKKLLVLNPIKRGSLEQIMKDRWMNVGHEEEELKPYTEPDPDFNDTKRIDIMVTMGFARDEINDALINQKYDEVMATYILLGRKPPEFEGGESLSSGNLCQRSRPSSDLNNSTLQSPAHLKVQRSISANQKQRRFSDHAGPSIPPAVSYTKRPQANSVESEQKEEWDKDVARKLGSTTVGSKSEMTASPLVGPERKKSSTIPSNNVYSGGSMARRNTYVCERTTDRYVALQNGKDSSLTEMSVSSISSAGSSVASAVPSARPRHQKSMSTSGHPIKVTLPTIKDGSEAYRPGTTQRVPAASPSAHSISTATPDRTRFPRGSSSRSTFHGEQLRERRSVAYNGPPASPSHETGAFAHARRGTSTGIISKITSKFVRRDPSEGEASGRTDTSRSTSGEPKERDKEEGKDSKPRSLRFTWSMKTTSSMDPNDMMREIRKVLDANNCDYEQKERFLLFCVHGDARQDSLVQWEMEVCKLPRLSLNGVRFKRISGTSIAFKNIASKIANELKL
# [44] = target: Serine/threonine-protein kinase MARK1 (Homo sapiens) (UniProt Q9P0L2); details: at 1 µM
# [45] = target: MAP/microtubule affinity-regulating kinase 3 (Homo sapiens) (UniProt P27448); details: at 0.1 µM
# [46] = target: MAP/microtubule affinity-regulating kinase 3 (Homo sapiens) (UniProt P27448); details: at 1 µM
# [47] = target: MAP/microtubule affinity-regulating kinase 4 (Homo sapiens) (UniProt Q96L34); details: at 0.1 µM
# [48] = target: MAP/microtubule affinity-regulating kinase 4 (Homo sapiens) (UniProt Q96L34); details: at 1 µM
# [49] = target: Maternal embryonic leucine zipper kinase (Homo sapiens) (UniProt Q14680); details: at 0.1 µM
# [50] = target: Maternal embryonic leucine zipper kinase (Homo sapiens) (UniProt Q14680); details: at 1 µM
# [51] = target: MAP kinase-interacting serine/threonine-protein kinase 1 (Homo sapiens) (UniProt Q9BUB5); details: at 0.1 µM
# [52] = target: MAP kinase-interacting serine/threonine-protein kinase 1 (Homo sapiens) (UniProt Q9BUB5); details: at 1 µM
# [53] = target: MAP kinase-interacting serine/threonine-protein kinase 2 (Homo sapiens) (UniProt Q9HBH9); details: at 0.1 µM
# [54] = target: MAP kinase-interacting serine/threonine-protein kinase 2 (Homo sapiens) (UniProt Q9HBH9); details: at 1 µM
# [55] = target: Serine/threonine-protein kinase MARK2 (Homo sapiens) (UniProt Q7KZI7); details: at 0.1 µM
# Chain of Serine/threonine-protein kinase MARK2 (Homo sapiens) (Q7KZI7 whole entry): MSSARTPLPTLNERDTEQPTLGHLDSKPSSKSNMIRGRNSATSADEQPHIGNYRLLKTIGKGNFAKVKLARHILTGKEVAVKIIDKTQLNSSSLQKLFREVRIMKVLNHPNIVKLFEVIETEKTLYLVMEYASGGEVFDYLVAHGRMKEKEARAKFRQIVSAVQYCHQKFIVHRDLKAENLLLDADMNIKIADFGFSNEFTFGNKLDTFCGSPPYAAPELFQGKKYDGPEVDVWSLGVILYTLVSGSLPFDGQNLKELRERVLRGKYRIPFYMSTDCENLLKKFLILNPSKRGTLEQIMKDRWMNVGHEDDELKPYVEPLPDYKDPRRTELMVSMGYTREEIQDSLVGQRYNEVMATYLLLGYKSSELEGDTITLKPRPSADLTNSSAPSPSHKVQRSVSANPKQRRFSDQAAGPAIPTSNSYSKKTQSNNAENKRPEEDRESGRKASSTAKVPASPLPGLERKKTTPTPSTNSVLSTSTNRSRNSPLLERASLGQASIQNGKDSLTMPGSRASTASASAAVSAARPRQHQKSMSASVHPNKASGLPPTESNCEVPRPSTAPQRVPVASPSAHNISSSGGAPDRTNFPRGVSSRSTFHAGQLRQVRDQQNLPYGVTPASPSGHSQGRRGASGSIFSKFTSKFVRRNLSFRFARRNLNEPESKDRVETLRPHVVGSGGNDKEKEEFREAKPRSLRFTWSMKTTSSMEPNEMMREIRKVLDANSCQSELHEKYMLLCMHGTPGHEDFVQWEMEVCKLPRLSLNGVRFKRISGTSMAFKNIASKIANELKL
# [56] = target: Serine/threonine-protein kinase MARK2 (Homo sapiens) (UniProt Q7KZI7); details: at 1 µM
# Chain of Ribosomal protein S6 kinase alpha-3 (Homo sapiens) (P51812 whole entry): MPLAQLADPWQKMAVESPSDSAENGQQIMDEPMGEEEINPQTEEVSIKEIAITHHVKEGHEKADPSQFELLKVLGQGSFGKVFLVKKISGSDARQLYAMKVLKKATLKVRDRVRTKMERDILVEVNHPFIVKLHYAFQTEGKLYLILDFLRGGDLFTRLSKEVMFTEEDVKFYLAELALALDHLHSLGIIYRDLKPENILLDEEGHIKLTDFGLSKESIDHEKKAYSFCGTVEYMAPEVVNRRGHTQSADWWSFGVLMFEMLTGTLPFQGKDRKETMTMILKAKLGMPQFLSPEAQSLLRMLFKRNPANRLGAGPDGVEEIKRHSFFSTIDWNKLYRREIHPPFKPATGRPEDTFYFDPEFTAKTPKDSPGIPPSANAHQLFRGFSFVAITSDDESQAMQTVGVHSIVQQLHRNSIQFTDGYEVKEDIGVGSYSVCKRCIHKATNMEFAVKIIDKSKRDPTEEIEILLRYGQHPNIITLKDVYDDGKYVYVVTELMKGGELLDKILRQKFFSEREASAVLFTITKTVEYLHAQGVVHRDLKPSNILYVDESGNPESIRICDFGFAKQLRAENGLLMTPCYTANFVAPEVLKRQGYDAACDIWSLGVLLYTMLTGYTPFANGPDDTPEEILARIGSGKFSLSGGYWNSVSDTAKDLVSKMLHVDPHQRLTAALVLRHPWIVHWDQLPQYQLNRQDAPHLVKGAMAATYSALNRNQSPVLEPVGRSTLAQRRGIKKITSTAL
# Chain of Ribosomal protein S6 kinase alpha-2 (Homo sapiens) (Q15349 whole entry): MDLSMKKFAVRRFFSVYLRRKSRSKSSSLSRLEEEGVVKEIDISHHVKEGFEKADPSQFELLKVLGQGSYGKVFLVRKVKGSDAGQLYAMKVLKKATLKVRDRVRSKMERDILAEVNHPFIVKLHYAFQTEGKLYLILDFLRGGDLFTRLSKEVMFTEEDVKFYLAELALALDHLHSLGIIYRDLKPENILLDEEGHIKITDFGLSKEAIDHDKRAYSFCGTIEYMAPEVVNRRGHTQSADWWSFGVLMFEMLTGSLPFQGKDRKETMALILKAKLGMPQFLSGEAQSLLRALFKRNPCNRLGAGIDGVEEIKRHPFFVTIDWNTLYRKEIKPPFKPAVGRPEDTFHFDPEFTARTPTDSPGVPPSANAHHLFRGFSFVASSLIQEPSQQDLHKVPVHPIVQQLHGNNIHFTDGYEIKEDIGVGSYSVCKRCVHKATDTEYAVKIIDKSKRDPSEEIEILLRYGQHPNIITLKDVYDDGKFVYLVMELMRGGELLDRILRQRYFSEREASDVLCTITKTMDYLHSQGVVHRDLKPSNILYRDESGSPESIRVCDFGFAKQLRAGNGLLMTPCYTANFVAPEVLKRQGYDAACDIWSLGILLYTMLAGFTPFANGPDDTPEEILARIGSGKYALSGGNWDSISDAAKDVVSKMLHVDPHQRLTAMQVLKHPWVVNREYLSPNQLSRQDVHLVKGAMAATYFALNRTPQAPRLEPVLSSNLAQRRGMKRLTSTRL
structure (smiles),measurement,setting,value
CNC(=O)Oc1cc(C)c(/C=C/c2cncc(C(=O)NC)c2)c(C)c1,inhibition,[1],1.05%
same,inhibition,[2],3.39%
same,inhibition,[3],1.4%
same,inhibition,[4],3.44%
same,inhibition,[5],1.15%
same,inhibition,[6],2.66%
same,inhibition,[7],3.01%
same,inhibition,[8],0.19%
same,inhibition,[9],1.73%
same,inhibition,[10],0.22%
same,inhibition,[11],1.34%
same,inhibition,[12],0.65%
same,inhibition,[13],2.14%
same,inhibition,[14],0.11%
same,inhibition,[15],-0.38%
same,inhibition,[16],2.44%
same,inhibition,[17],-1.06%
same,inhibition,[18],4.07%
same,inhibition,[19],2.89%
same,inhibition,[20],12%
same,inhibition,[21],1.79%
same,inhibition,[22],7.68%
same,inhibition,[23],0.95%
same,inhibition,[24],2.36%
same,inhibition,[25],3.17%
same,inhibition,[26],4.72%
same,inhibition,[27],4.03%
same,inhibition,[28],5.12%
same,inhibition,[29],1.23%
same,inhibition,[30],0.1%
same,inhibition,[31],-2.68%
same,inhibition,[32],-3.25%
same,inhibition,[33],-3.08%
same,inhibition,[34],0.64%
same,inhibition,[35],-4.67%
same,inhibition,[36],-3.09%
same,inhibition,[37],1.08%
same,inhibition,[38],-1.11%
same,inhibition,[39],-2.03%
same,inhibition,[40],-2.01%
same,inhibition,[41],-3.36%
same,inhibition,[42],-4.16%
same,inhibition,[43],1.32%
same,inhibition,[44],0.49%
same,inhibition,[45],3.32%
same,inhibition,[46],5.19%
same,inhibition,[47],0.21%
same,inhibition,[48],0.46%
same,inhibition,[49],1.41%
same,inhibition,[50],3.48%
same,inhibition,[51],5.31%
same,inhibition,[52],30.7%
same,inhibition,[53],3.17%
same,inhibition,[54],25.1%
same,inhibition,[55],-0.87%
same,inhibition,[56],0.31%
